According to PubChem BioAssay (EPA / NIEHS):
Inconclusive results are not listed. Calls of active or inactive are those of the source. The calls were made as follows, unless noted: active = hit-call score of the fitted dose curve at least 0.9, where 1 is the maximum; inactive = score below 0.9.

Experiments:
[1] = read-out: Intercellular Adhesion Molecule 1 (ICAM1), ICAM1 (gene 3383); assay: BSK_3C_ICAM1: BioMAP Diversity Plus: 3C Assay for Intercellular Adhesion Molecule 1 (ICAM1) Biomarker Activity (AID 2283003); conditions: primary human endothelial cells (HUVEC); actives raise or lower the signal
How it was run: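 Using DMSO as baseline, bidirectional curve fitting was applied to ICAM-1 ELISA signals from HUVEC in the 3C system, measured 24 h after compound addition.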

[2] = target: human Retinoic Acid Receptor beta (RARb), RARB (gene 5915) (UniProt P10826); assay: ATG_RARb_TRANS: Attagene TRANS-FACTORIAL HepG2 Assay for human Retinoic Acid Receptor beta (AID 2283004; active = hit-call score of the fitted dose curve at least 0.9, where 1 is the maximum)
Chain of human Retinoic Acid Receptor beta (RARb), RARB (gene 5915) (P10826 whole entry, looked up, the tested form may be a part): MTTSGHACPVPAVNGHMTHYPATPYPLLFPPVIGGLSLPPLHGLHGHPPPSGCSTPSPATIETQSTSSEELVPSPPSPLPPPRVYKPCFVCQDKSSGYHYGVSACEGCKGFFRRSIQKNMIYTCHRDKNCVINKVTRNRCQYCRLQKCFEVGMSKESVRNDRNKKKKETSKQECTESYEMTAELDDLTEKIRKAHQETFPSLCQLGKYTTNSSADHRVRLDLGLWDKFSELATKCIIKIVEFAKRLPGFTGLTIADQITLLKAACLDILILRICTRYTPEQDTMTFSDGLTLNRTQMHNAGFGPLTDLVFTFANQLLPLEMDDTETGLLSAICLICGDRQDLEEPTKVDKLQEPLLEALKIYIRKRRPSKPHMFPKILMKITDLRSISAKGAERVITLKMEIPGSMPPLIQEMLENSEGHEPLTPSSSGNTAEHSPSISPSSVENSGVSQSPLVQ
How it was run: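 HepG2, transient MRTU transfection, NR–Gal4 chimera, 24 h treatment; RT-PCR plus CE fluorescence detection of reporter mRNA; gain of signal vs DMSO.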

[3] = target: Retinoic acid receptor alpha (Homo sapiens) (UniProt P10276); assay: ATG_RARa_TRANS: Attagene TRANS-FACTORIAL HepG2 Assay for human Retinoic Acid Receptor alpha (RARa) (AID 2283005; active = hit-call score of the fitted dose curve at least 0.9, where 1 is the maximum)
How it was run: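 HepG2 transiently transfected with multiplex GAL4-UAS reporter units including a human RARa–GAL4 chimera; 24 h compound exposure. Reporter mRNA quantified by RT-PCR, 6-FAM labeling and capillary electrophoresis; gain of signal versus DMSO.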

[4] = BSK_3C_Proliferation: Cell Proliferation Assessment in the BioMAP Diversity Plus: 3C Assay (AID 2283006); conditions: primary human endothelial cells (HUVEC);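 also: potency may reflect either rise or fall in cell number versus DMSO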
How it was run: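 Measured here: sulforhodamine B (0.1%) staining of TCA-fixed sub-confluent umbilical vein endothelial cultures 48 h post-dosing, absorbance 560 nm. DMSO served as negative control and baseline; both signal gain and loss were modelled.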

[5] = target: Peroxisome proliferator-activated receptor gamma (Homo sapiens) (UniProt P37231); assay: ATG_PPARg_TRANS: Attagene TRANS-FACTORIAL HepG2 Assay for human Peroxisome Proliferator-activated Receptor-gamma (PPARg) (AID 2283007; active = hit-call score of the fitted dose curve at least 0.9, where 1 is the maximum)
Chain of Peroxisome proliferator-activated receptor gamma (Homo sapiens) (P37231 whole entry, looked up): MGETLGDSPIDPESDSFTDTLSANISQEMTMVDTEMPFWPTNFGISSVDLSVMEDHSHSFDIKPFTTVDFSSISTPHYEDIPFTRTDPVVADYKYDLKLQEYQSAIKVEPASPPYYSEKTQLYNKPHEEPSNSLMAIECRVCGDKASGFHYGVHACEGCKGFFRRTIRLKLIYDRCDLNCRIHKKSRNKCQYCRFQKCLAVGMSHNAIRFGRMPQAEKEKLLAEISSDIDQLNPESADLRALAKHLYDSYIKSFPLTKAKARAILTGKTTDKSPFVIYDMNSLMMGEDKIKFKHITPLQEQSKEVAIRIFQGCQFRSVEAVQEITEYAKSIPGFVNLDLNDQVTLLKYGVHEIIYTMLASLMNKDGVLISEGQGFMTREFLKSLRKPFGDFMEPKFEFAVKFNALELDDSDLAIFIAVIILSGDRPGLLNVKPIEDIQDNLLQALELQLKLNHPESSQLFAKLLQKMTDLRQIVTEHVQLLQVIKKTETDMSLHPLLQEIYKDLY
How it was run: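 Human hepatoma HepG2, transient MRTU transfection, 24 h treatment. mRNA reporter signal by RT-PCR plus capillary electrophoresis, fluorescence detection; fitted for increase over DMSO negative control.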

[6] = target: Nuclear receptor subfamily 1 group I member 2 (Homo sapiens) (UniProt O75469); assay: ATG_PXR_TRANS: Attagene TRANS-FACTORIAL HepG2 Assay for human Pregnane X Receptor (PXR) (AID 2283008; active = hit-call score of the fitted dose curve at least 0.9, where 1 is the maximum)
Chain of Nuclear receptor subfamily 1 group I member 2 (Homo sapiens) (O75469 whole entry, looked up, the tested form may be a part): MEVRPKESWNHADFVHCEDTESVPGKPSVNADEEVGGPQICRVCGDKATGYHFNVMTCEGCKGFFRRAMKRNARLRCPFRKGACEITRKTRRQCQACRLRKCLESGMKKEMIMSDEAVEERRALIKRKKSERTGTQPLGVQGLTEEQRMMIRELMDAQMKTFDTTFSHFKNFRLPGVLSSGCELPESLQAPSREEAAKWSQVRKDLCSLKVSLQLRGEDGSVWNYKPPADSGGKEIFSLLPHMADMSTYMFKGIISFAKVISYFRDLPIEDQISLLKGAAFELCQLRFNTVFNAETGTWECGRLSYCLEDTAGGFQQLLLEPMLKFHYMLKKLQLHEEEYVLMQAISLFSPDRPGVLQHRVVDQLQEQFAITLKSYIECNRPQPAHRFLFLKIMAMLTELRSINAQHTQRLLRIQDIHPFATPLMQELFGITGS
How it was run: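 Trans-factorial format: exogenous NR-Gal4 fusion activity, not endogenous factor, in transfected human HepG2 liver cells. After 24 h dosing, RNA isolated, reverse-transcribed, amplified and resolved by capillary electrophoresis; induction scored versus DMSO.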

[7] = target: Retinoic acid receptor RXR-alpha (Homo sapiens) (UniProt P19793); assay: ATG_RXRa_TRANS: Attagene TRANS-FACTORIAL HepG2 Assay for human Retinoid X Receptor alpha (RXRa) (AID 2283012; active = hit-call score of the fitted dose curve at least 0.9, where 1 is the maximum)
Chain of Retinoic acid receptor RXR-alpha (Homo sapiens) (P19793 whole entry, looked up, the tested form may be a part): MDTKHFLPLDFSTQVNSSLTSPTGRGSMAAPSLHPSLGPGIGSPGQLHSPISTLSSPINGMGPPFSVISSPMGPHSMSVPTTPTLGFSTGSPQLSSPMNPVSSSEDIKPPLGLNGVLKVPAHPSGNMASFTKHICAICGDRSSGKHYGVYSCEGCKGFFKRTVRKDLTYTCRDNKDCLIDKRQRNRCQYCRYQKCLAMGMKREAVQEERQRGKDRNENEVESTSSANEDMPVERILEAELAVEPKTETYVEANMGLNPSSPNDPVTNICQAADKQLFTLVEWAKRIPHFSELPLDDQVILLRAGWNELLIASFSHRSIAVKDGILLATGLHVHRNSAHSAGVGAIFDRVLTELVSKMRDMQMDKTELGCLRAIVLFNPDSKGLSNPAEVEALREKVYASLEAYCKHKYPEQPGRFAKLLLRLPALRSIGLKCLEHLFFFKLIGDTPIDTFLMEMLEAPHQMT
How it was run: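 Chimeric NR-GAL4 trans-activation in HepG2, 24 h treatment; reporter transcripts quantified by fluorescence on capillary electrophoresis, analysed for upward change from DMSO.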

[8] = read-out: E-selectin (Homo sapiens) (UniProt P16581); assay: BSK_3C_Eselectin: BioMAP Diversity Plus: 3C Assay for Eselectin Biomarker Activity (AID 2283015); conditions: primary human endothelial cells (HUVEC); actives raise or lower the signal
How it was run: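 Human vascular endothelium from umbilical vein is exposed to test chemicals for 24 h. E-selectin levels are read by ELISA and compared with DMSO controls.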

[9] = read-out: Interleukin-1 alpha (IL1a), IL1A (gene 3552); assay: BSK_BE3C_IL1a: BioMAP Diversity Plus: BE3C Assay for Interleukin-1 alpha (IL1a) Biomarker Activity (AID 2283016); conditions: primary human bronchial epithelial cells; actives raise or lower the signal
How it was run: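 Measured in human lung primary bronchial epithelial cells: IL-1a by ELISA at 24 h after dosing, with bidirectional fitting against DMSO.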

[10] = read-out: Monocyte Chemoattractant Protein-1 (MCP1), CCL2 (gene 6347); assay: BSK_3C_MCP1: BioMAP Diversity Plus: 3C Assay for Monocyte Chemoattractant Protein-1 (MCP1) Biomarker Activity (AID 2283017); conditions: primary human endothelial cells (HUVEC); actives raise or lower the signal
How it was run: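 Endothelial cells from human umbilical vein are dosed with chemical, cultured 24 h, then assayed for MCP-1 by ELISA; both increases and decreases are modelled against DMSO controls.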

[11] = read-out: Monocyte Chemoattractant Protein-1 (MCP1), CCL2 (gene 6347); assay: BSK_4H_MCP1: BioMAP Diversity Plus: 4H Assay for Monocyte Chemoattractant Protein-1 (MCP1) Biomarker Activity (AID 2283018); conditions: primary human endothelial cells (HUVEC); actives raise or lower the signal
How it was run: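 Primary human umbilical vein endothelium is exposed to chemical for 24 h before MCP-1 is assayed by ELISA. Concentration-response fitted bidirectionally relative to DMSO.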

[12] = read-out: Human Leukocyte Antigen - DR isotype (HLADR), HLA-DRA (gene 3122); assay: BSK_3C_HLADR: BioMAP Diversity Plus: 3C Assay for Human Leukocyte Antigen - DR isotype (HLADR) Biomarker Activity (AID 2283019); conditions: primary human endothelial cells (HUVEC); actives raise or lower the signal
How it was run: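 Endothelial cells from human umbilical vein are treated with test chemical; after 24 h, HLA-DR levels are measured by ELISA. Data are fitted in both directions using DMSO as the baseline.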

[13] = read-out: Interleukin-8 (IL8), CXCL8 (gene 3576); assay: BSK_3C_IL8: BioMAP Diversity Plus: 3C Assay for Interleukin-8 (IL8) Biomarker Activity (AID 2283020); conditions: primary human endothelial cells (HUVEC); actives raise or lower the signal
How it was run: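 Using DMSO-treated wells as the baseline, bidirectional curve fitting was applied to ELISA-measured IL-8 from human umbilical vein endothelial cultures sampled 24 h after compound addition.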

[14] = read-out: Monokine induced gamma interferon (MIG), CXCL9 (gene 4283); assay: BSK_3C_MIG: BioMAP Diversity Plus: 3C Assay for Monokine induced gamma interferon (MIG) Biomarker Activity (AID 2283021); conditions: primary human endothelial cells (HUVEC); actives raise or lower the signal;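 as to AC50: MIG protein level measured by immunoassay in the treated endothelial cultures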
How it was run: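 ELISA-measured MIG in dosed HUVEC 3C cultures at 24 h, analysed by bidirectional fitting with DMSO defining baseline activity.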

[15] = target: human Peroxisome Proliferator-activated Receptor delta (PPARd), PPARD (gene 5467) (UniProt Q03181); assay: ATG_PPARd_TRANS: Attagene TRANS-FACTORIAL HepG2 Assay for human Peroxisome Proliferator-activated Receptor delta (PPARd) (AID 2283002; active = hit-call score of the fitted dose curve at least 0.9, where 1 is the maximum)
Chain of human Peroxisome Proliferator-activated Receptor delta (PPARd), PPARD (gene 5467) (Q03181 whole entry, looked up, the tested form may be a part): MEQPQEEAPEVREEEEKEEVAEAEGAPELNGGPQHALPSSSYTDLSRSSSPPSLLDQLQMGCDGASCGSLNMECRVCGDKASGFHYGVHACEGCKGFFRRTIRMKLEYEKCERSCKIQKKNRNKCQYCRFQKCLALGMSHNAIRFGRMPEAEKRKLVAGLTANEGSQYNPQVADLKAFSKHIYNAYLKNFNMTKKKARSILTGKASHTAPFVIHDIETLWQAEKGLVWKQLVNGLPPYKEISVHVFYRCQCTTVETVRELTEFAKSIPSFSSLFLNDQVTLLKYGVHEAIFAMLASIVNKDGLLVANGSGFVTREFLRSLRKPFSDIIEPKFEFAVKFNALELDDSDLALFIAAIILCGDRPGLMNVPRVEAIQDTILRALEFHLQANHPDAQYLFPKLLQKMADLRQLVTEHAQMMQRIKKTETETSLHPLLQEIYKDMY
How it was run: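 HepG2 cells transiently transfected with GAL4-UAS multiplexed reporter units driven by exogenous chimeric NR-GAL4 proteins; 24 h compound exposure. Reporter mRNA measured by RT-PCR, 6-FAM primer extension, HpaI digestion and capillary electrophoresis; gain of signal fitted relative to DMSO.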

[16] = target: human Vitamin D Receptor (VDR), VDR (gene 7421) (UniProt P11473); assay: ATG_VDR_TRANS: Attagene TRANS-FACTORIAL HepG2 Assay for human Vitamin D Receptor (VDR) (AID 2283022; active = hit-call score of the fitted dose curve at least 0.9, where 1 is the maximum)
Chain of human Vitamin D Receptor (VDR), VDR (gene 7421) (P11473 whole entry, looked up, the tested form may be a part): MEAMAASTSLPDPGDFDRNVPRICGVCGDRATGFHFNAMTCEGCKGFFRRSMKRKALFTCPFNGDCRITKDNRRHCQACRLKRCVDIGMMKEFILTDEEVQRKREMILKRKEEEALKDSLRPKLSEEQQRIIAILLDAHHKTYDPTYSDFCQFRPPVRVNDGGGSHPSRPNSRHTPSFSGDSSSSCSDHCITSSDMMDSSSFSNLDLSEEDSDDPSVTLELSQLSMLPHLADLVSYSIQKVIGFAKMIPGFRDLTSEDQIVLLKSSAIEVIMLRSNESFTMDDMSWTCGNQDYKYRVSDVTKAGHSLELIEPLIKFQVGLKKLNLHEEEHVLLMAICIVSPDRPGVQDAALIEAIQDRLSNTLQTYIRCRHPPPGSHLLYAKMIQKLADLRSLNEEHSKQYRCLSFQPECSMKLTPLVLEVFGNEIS
How it was run: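 Fluorescence of labelled reporter cDNA fragments, resolved by capillary electrophoresis, gives mRNA induction after 24 h treatment of HepG2 cells carrying transfected Gal4-fusion reporter units. Activity is fitted in the positive direction with DMSO as baseline.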

[17] = target: human Retinoid X Receptor beta (RXRb), RXRB (gene 6257) (UniProt P28702); assay: ATG_RXRb_TRANS: Attagene TRANS-FACTORIAL HepG2 Assay for human Retinoid X Receptor beta (RXRb) (AID 2283013; active = hit-call score of the fitted dose curve at least 0.9, where 1 is the maximum)
Chain of human Retinoid X Receptor beta (RXRb), RXRB (gene 6257) (P28702 whole entry, looked up, the tested form may be a part): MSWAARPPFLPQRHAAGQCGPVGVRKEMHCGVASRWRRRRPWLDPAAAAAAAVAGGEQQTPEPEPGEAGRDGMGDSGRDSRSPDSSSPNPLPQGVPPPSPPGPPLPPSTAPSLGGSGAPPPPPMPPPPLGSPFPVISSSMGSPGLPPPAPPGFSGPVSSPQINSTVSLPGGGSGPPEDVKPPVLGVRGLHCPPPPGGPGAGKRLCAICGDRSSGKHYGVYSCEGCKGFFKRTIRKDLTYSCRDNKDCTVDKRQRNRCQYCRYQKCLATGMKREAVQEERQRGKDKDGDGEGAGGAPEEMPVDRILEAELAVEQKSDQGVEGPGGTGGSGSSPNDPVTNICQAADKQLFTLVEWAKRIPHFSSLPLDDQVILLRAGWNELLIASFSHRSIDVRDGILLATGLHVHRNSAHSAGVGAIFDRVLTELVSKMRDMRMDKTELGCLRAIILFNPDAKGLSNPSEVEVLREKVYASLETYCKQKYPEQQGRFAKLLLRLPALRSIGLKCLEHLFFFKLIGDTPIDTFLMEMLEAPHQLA
How it was run: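 After a 24 h incubation with test chemical, transfected HepG2 cells carrying NR-Gal4 fusions and GAL4-UAS reporter transcription units yield RNA whose reporter cDNA is FAM-labelled, HpaI-cut and sized by capillary electrophoresis; increases over DMSO are scored.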

[18] = target: human RAR-related Orphan Receptor gamma (RORg), RORC (gene 6097) (UniProt P51449); assay: ATG_RORg_TRANS: Attagene TRANS-FACTORIAL HepG2 Assay for human RAR-related Orphan Receptor gamma (RORg) (AID 2283011; active = hit-call score of the fitted dose curve at least 0.9, where 1 is the maximum)
Chain of human RAR-related Orphan Receptor gamma (RORg), RORC (gene 6097) (P51449 whole entry, looked up, the tested form may be a part): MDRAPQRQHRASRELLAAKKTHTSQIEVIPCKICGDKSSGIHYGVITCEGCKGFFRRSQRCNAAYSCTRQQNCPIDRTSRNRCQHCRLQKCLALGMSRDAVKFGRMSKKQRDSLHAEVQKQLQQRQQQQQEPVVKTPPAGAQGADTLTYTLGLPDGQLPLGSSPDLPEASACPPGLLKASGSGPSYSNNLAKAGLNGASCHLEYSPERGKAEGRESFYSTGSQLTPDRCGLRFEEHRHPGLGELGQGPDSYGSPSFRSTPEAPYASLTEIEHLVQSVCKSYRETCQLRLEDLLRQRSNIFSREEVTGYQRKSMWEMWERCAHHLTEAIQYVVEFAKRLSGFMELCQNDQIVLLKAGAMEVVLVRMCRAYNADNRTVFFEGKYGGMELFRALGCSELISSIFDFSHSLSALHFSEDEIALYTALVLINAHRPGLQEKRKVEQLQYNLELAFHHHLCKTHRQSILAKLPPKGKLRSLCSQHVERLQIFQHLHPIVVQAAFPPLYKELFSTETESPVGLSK
How it was run: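 Activity is scored as increase in GAL4-UAS reporter mRNA over DMSO, detected by fluorescent RT-PCR and capillary electrophoresis in HepG2 cells transiently expressing a RORg-Gal4 chimera, 24 h after dosing.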

[19] = target: human Thyroid Receptor alpha (THRa1), THRA (gene 7067) (UniProt P10827); assay: ATG_THRa1_TRANS: Attagene TRANS-FACTORIAL HepG2 Assay for human Thyroid Receptor alpha (THRa1) (AID 2283014; active = hit-call score of the fitted dose curve at least 0.9, where 1 is the maximum)
How it was run: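 First, HepG2 cells receive multiple GAL4-UAS reporter units and the chimeric receptor. They are then dosed for 24 h, after which RNA is reverse-transcribed, amplified, labelled, HpaI-cut and sized by capillary electrophoresis; gain relative to DMSO is scored.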

[20] = target: human RAR-related Orphan Receptor beta (RORb), RORB (gene 6096) (UniProt Q92753); assay: ATG_RORb_TRANS: Attagene TRANS-FACTORIAL HepG2 Assay for human RAR-related Orphan Receptor beta (RORb) (AID 2283010; active = hit-call score of the fitted dose curve at least 0.9, where 1 is the maximum)
Chain of human RAR-related Orphan Receptor beta (RORb), RORB (gene 6096) (Q92753 whole entry, looked up, the tested form may be a part): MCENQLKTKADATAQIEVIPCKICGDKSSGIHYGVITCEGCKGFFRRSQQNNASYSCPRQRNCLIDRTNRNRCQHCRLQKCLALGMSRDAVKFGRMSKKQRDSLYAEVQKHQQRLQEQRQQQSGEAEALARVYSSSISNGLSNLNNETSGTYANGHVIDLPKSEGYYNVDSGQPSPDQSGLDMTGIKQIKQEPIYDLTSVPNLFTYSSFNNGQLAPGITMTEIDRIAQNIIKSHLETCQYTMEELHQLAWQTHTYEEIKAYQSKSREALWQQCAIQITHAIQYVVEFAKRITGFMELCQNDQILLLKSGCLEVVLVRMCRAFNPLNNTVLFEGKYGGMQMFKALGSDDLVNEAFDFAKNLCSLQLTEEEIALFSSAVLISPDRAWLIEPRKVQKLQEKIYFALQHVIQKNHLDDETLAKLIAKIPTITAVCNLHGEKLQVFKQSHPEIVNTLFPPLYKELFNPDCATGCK
How it was run: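 Multiplexed transcription-factor reporter assay: HepG2 cells transiently carrying NR-Gal4/GAL4-UAS constructs, 24 h treatment, mRNA quantified by RT-PCR plus capillary electrophoresis fluorescence; activity scored as induction over DMSO.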

Measured: AC50

Chain of E-selectin (Homo sapiens) (P16581 whole entry, looked up): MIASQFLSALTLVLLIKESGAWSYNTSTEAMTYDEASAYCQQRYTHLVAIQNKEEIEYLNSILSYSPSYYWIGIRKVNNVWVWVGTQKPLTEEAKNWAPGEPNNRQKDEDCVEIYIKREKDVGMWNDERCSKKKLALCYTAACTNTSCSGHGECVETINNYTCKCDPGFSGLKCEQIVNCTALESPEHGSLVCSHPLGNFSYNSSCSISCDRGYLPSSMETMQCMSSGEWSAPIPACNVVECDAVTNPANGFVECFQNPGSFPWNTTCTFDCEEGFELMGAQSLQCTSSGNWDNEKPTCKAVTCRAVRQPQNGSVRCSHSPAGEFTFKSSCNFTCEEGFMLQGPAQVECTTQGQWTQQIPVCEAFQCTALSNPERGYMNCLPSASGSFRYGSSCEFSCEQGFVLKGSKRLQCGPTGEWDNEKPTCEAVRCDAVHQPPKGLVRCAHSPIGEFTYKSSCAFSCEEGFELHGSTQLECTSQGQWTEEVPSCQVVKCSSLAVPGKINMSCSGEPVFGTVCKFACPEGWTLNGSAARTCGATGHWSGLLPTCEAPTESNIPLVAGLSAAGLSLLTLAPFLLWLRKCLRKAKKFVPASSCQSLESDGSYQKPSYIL

CCOC(=O)c1ccc(C2CCC(NC[C@H](O)COc3ccc(O)c(NS(C)(=O)=O)c3)CC2)cc1 (some centres not stated)
active: [2] 52.3 µM | [4] 28.1 µM | [6] 33 µM | [7] 54.3 µM | [10] 27.9 µM | [12] 31.1 µM | [13] 27.7 µM
inactive: [1] | [3] | [5] | [8] | [9] | [11] | [14]

O=C(CCCCCCCCc1cccnc1)N1CCC(C=C(c2ccccc2)c2ccccc2)CC1
active: [1] 15.4 µM | [5] 1.41 µM | [6] 1.08 µM | [8] 19.4 µM | [9] 27.3 µM | [10] 8.66 µM | [11] 5.75 µM | [12] 6.54 µM | [13] 8.66 µM | [14] 14.2 µM | [16] 100 µM
inactive: [15] | [7]

CC1(C)C(=O)N(Br)C(=O)N1Br
inactive: [15] | [1] | [17] | [8] | [9] | [10] | [11] | [12] | [13] | [14] | [16]

COC(=O)c1c(Cl)c(Cl)c(C(=O)OC)c(Cl)c1Cl
inactive: [15] | [1] | [6] | [18] | [7] | [8] | [9] | [10] | [11] | [12] | [13] | [14]
active: [5] 35.9 µM | [17] 30.8 µM

CCOc1cccc(-n2cc(C(=O)N3CCN(c4cc(C(=O)O)c5ccccc5c4)CC3)nc2-c2ccc(C)cc2)c1
active: [1] 29.7 µM | [4] 13.5 µM | [5] 7.92 µM | [9] 29.2 µM | [10] 23 µM | [11] 23.3 µM | [12] 15.3 µM | [13] 11.9 µM | [14] 35.5 µM
inactive: [15] | [7] | [19] | [8] | [16]

CC(=O)c1ccc2c(c1)[C@H](NC(=O)c1ccc(F)cc1)[C@@H](O)C(C)(C)O2
inactive: [1] | [2] | [5] | [20] | [18] | [8] | [9] | [10] | [11] | [12] | [13] | [14]
active: [6] 12.7 µM

CCN(C(=O)c1cc(C)cc(OC[C@H](C)Nc2ccncc2)c1)C(C)C
active: [6] 7.38 µM
inactive: [1] | [2] | [3] | [5] | [20] | [7] | [8] | [9] | [10] | [11] | [12] | [13] | [14]

CC(C)=CCCC(C)=CC=O
inactive: [15] | [1] | [18] | [7] | [8] | [9] | [10] | [11] | [12] | [13] | [14] | [16]
active: [5] 21 µM | [6] 4.42 µM
